Values joined by “and” are separate entries in the source; they are usually repeats but may differ in a detail not shown here. Identical values can stand only once. Some compounds were tested as several samples or in several runs, with calls that do not always agree. Active and inactive are the calls of the source. How the source made its calls: active means hit-call score of the fitted dose curve at least 0.9, where 1 is the maximum; inactive means score below 0.9.

Assay [1] can be described thus: APR_HepG2_NuclearSize_72hr: Apredica 72-hour HepG2 Assay for Nuclear Size (AID 2282925). The settings on record: high-content imaging, actives raise or lower the signal. In a few lines:
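HepG2 cells were exposed to compounds at ten concentrations from 0.39 to 200 uM (duplicate, 0.5% DMSO final) for 72 hr. After fixation in 3.7% formaldehyde, nuclei were stained with Hoechst 33342 (2 ug/mL) and imaged at 20x.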

Assay [2] can be described thus: ATG_CRE_CIS: Attagene CIS-FACTORIAL HepG2 Assay for human cAMP Responsive Element (CRE) binding protein 3 (AID 2282926). The settings on record: HepG2 CRE cis-reporter, Attagene multiplexed mRNA; actives raise or lower the signal. In a few lines: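 Human liver HepG2, transient MRTU transfection, 24 h compound exposure. Total RNA → oligo(dT) RT → PCR → 6-FAM primer extension → HpaI cut → CE. Activity called both directions vs DMSO.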

Assay [3] deals with CCAAT/enhancer-binding protein beta (Homo sapiens) (UniProt P17676). The experiment in a line: ATG_C_EBP_CIS: Attagene CIS-FACTORIAL HepG2 Assay for human CCAAT/Enhancer Binding Protein (C/EBP) beta (AID 2282927). Conditions: HepG2 Attagene cis-factorial transcription factor reporter; actives raise or lower the signal. In a few lines:
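RT-PCR/capillary electrophoresis fluorescence of reporter mRNA, 24 h post-dose, in HepG2 cells carrying transfected cis-promoter reporter units. Bidirectional curve fitting against DMSO baseline captures gain or loss of signal.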

A short description of assay [4]: ATG_CMV_CIS: Attagene CIS-FACTORIAL HepG2 Assay for human CMV (Internal Marker) (AID 2282928).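 Further: endpoint acts as a background internal control marker rather than a target.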 Conditions: HepG2 CMV promoter reporter, transcription factor profiling; actives raise or lower the signal. In a few lines: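 After transient transfection of HepG2 with reporter transcription units driven by cis-regulatory promoters, cells receive test chemical for 24 h. Labeled reporter amplicons, digested with HpaI, are sized and quantified by capillary electrophoresis against DMSO.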

A short description of assay [5]: ATG_DR4_LXR_CIS: Attagene CIS-FACTORIAL HepG2 Assay for human Liver X Receptor (LXR), DR4 submotif (AID 2282929). Conditions: HepG2 Attagene DR4 cis-reporter, mRNA transcription; actives raise or lower the signal. In a few lines:
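Cells were transfected with multiple reporter transcription units, exposed to chemicals for 24 hours, then lysed for RNA. Reporter mRNA induction was measured by RT-PCR with capillary electrophoresis detection and fitted in both directions relative to DMSO.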

In assay [6] the target is Aryl hydrocarbon receptor (Homo sapiens) (UniProt P35869). The assay can be described thus: ATG_Ahr_CIS: Attagene CIS-FACTORIAL HepG2 Assay for human Aryl Hydrocarbon Receptor (Ahr) (AID 2282930). The settings on record: HepG2 AhR cis-factorial reporter transcription; actives raise or lower the signal. In a few lines: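 HepG2 cells transiently transfected with cis-element-driven multiplexed reporter transcription units; endogenous transcription factor activity measured as reporter mRNA 24 h after dosing. RT-PCR, 6-FAM labelling, HpaI digestion, capillary electrophoresis; bidirectional fitting versus DMSO baseline.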
Sequence of Aryl hydrocarbon receptor (Homo sapiens) (P35869 whole entry, looked up): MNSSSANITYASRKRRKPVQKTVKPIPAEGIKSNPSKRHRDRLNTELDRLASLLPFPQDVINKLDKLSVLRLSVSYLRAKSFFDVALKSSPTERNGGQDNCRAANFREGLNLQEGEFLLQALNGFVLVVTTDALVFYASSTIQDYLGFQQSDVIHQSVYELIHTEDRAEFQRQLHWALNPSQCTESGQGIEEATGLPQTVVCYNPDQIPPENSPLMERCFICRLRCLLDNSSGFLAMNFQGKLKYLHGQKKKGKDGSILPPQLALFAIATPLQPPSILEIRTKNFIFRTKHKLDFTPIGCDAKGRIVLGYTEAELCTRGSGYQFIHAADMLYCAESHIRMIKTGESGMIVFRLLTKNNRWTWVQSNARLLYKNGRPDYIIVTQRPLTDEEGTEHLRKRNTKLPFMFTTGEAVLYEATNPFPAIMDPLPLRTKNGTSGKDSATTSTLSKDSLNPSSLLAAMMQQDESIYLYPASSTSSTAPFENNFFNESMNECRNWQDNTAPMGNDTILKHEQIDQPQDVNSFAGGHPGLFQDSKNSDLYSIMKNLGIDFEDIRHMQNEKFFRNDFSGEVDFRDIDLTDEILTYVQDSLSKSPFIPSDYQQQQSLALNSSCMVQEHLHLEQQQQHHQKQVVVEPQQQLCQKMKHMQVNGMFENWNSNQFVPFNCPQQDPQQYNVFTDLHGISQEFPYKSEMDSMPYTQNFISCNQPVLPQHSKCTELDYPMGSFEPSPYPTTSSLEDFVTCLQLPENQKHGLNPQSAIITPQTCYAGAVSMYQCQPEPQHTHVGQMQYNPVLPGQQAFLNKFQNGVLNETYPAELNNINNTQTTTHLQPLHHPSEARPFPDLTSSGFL

Assay [7] can be described thus: ATG_AP_2_CIS: Attagene CIS-FACTORIAL HepG2 Assay for human Activator Protein 2 (AP-2) (AID 2282932). Conditions: HepG2 AP-2 cis-reporter, Attagene transcription factor profiling; actives raise or lower the signal. In a few lines:
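Bidirectional curve fitting against DMSO was applied to reporter mRNA signals from HepG2 cells 24 h after dosing. Cis-promoter reporter units, transiently transfected, were read by RT-PCR plus capillary electrophoresis.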

Assay [8] is described as follows: ATG_BRE_CIS: Attagene CIS-FACTORIAL HepG2 Assay for human Bone Morphogenetic Protein (BMP) Response Element (BRE) (AID 2282933). The settings on record: HepG2 BMP response element reporter, Attagene transcription factor profiling; actives raise or lower the signal. The gist of the method:
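A HepG2 multiplex reporter system measured inducible reporter mRNA 24 h post-dosing. Detection: RT-PCR, 6-FAM primer extension, HpaI digestion, capillary electrophoresis. Activity fitted bidirectionally relative to DMSO.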

Assay [9] deals with Retinoic acid receptor alpha (Homo sapiens) (UniProt P10276). The experiment in a line: ATG_DR5_RAR_CIS: Attagene CIS-FACTORIAL HepG2 Assay for human Retinoic Acid Receptor Alpha (RARE), DR5 submotif (AID 2282934). The settings on record: HepG2 Attagene cis-factorial RARE DR5 reporter, mRNA; actives raise or lower the signal. In a few lines: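 HepG2 cells transiently transfected with multiplexed reporter units under cis (DR5 RARE) promoters, so endogenous transcription factor activity is measured. After 24 h compound exposure, reporter mRNA is quantified by RT-PCR with fluorescent labelling and capillary electrophoresis; bidirectional fitting versus DMSO.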
Sequence of Retinoic acid receptor alpha (Homo sapiens) (P10276 whole entry, looked up): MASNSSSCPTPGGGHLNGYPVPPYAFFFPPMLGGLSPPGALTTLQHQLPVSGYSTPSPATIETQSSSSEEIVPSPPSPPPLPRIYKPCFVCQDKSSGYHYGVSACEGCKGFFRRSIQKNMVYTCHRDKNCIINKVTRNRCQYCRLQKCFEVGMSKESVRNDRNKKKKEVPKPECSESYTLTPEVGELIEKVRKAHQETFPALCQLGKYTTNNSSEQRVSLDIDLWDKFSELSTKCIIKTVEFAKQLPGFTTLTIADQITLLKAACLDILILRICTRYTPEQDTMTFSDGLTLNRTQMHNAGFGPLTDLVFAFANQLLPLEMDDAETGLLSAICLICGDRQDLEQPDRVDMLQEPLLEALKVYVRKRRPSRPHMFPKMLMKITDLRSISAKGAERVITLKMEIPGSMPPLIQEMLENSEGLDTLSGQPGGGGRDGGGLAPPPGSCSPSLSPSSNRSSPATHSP

In assay [10] the target is Transcription factor E2F1 (Homo sapiens) (UniProt Q01094). The assay can be described thus: ATG_E2F_CIS: Attagene CIS-FACTORIAL HepG2 Assay for human E2F Transcription Factor 1 (AID 2282935). Conditions: HepG2 Attagene cis-reporter, E2F reporter RNA transcripts; actives raise or lower the signal. In a few lines: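 Multiplexed cis-reporter assay: HepG2, transient transfection, 24 h dosing, mRNA quantitation by labeled RT-PCR and CE.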
Sequence of Transcription factor E2F1 (Homo sapiens) (Q01094 whole entry, looked up): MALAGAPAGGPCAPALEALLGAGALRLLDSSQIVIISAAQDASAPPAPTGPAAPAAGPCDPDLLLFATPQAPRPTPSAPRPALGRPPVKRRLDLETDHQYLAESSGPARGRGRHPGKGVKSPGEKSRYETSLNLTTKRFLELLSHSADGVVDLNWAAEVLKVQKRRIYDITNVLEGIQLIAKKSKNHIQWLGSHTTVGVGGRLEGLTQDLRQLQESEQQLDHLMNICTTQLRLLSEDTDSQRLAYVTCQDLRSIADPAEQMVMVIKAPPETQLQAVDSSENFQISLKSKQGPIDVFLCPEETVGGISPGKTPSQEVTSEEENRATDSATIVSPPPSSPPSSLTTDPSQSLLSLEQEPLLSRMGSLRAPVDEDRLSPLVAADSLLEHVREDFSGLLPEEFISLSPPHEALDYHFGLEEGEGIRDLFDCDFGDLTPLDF

The nature of assay [11]: ATG_E_Box_CIS: Attagene CIS-FACTORIAL HepG2 Assay for human Enhancer Box (E-box) (AID 2282936). The settings on record: HepG2 E-box cis-reporter transcription, actives raise or lower the signal. The gist of the method:
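Multiplexed CIS reporter system in transiently transfected HepG2 cells measures native transcription factor activity. Reporter RNA after 24 h exposure is profiled by RT-PCR-capillary electrophoresis.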

The nature of assay [12]: ATG_M_61_CIS: Attagene CIS-FACTORIAL HepG2 Assay for M61 Transcription Factor (Internal Marker) (AID 2282937). Conditions: HepG2 Attagene CIS-FACTORIAL M61 internal marker reporter; actives raise or lower the signal. The gist of the method: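 Cells were transfected with reporter units under cis-regulatory promoters, treated with chemicals for 24 h, then lysed for RNA. Reporter transcripts were quantified by RT-PCR and capillary electrophoresis, and activity was fitted bidirectionally against DMSO.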

Assay [13] is described as follows: ATG_EGR_CIS: Attagene CIS-FACTORIAL HepG2 Assay for human Early Growth Response 1 (EGR1) (AID 2282938). Conditions: HepG2 Attagene CIS-FACTORIAL EGR reporter mRNA; actives raise or lower the signal. In a few lines:
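Endogenous TF activity in HepG2 liver cells was gauged through cis-promoter reporter constructs transiently transfected. After 24 h dosing, reporter mRNA was quantified by RT-PCR and capillary electrophoresis, and curves fitted in both directions versus DMSO.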

Assay [14] in a line: ATG_M_19_CIS: Attagene CIS-FACTORIAL HepG2 Assay for M19 Transcription Factor (Internal Marker) (AID 2282939). The settings on record: HepG2 Attagene CIS-FACTORIAL M19 internal marker reporter; actives raise or lower the signal. The gist of the method:
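Chemical-treated HepG2 (24 h) with MRTU constructs; reporter transcripts detected by fluorescent RT-PCR fragment analysis on capillary electrophoresis. Internal background marker, DMSO as baseline.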

A short description of assay [15]: ATG_ERE_CIS: Attagene CIS-FACTORIAL HepG2 Assay for Estrogen Response Element (ERE) (AID 2282940). Conditions: HepG2 ERE cis-reporter, Attagene RNA transcript; actives raise or lower the signal. The gist of the method:
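Human liver cells (HepG2) bearing transiently transfected, promoter-regulated reporter units were exposed 24 h. Reporter mRNA induction was detected by capillary electrophoresis of labelled RT-PCR products and fitted bidirectionally to DMSO.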

Assay [16] can be described thus: ATG_Ets_CIS: Attagene CIS-FACTORIAL HepG2 Assay for human Erythroblast Transformation Specific (ETS) (AID 2282941). The settings on record: HepG2 ETS cis-reporter transcription, actives raise or lower the signal. The gist of the method:
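Human HepG2 hepatoma cells were transiently transfected with promoter-driven reporter constructs and treated for 24 hours. Reporter transcripts were quantified by RT-PCR with fluorescent primer extension; bidirectional curve fitting used DMSO as reference.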

Assay [17] addresses Hepatocyte nuclear factor 3-beta (Homo sapiens) (UniProt Q9Y261). The assay can be described thus: ATG_FoxA2_CIS: Attagene CIS-FACTORIAL HepG2 Assay for human Forkhead box A2 (FOXA2) (AID 2282942). The settings on record: HepG2 cis-reporter transcription factor activity, 24 h; actives raise or lower the signal. The gist of the method:
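Endogenous transcription factor activity was read in HepG2 cells carrying transiently transfected cis-promoter reporter units. After 24 h dosing, reporter mRNA was quantified by RT-PCR and capillary electrophoresis, and values fitted bidirectionally versus DMSO.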

Assay [18] is described as follows: ATG_FoxO_CIS: Attagene CIS-FACTORIAL HepG2 Assay for human Forkhead box O (FoxO) (AID 2282943). The settings on record: HepG2 Attagene cis-reporter, FoxO element, mRNA; actives raise or lower the signal. The gist of the method: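 HepG2 cells transiently transfected with cis-promoter-driven multiple reporter transcription units; 24 h after chemical dosing, reporter mRNA quantified by RT-PCR, fluorescent primer extension, HpaI digestion and capillary electrophoresis. Bidirectional fitting versus DMSO baseline.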

Assay [19] is described as follows: ATG_AP_1_CIS: Attagene CIS-FACTORIAL HepG2 Assay for human Activator Protein 1 (AP-1) (AID 2282931). The settings on record: HepG2 Attagene cis-factorial AP-1 reporter mRNA; actives raise or lower the signal. The gist of the method: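 Endogenous transcription-factor activity in human HepG2 liver cells is read through a cis-promoter reporter transcript, sampled 24 h after dosing. Detection uses RT-PCR with capillary electrophoresis; values come from bidirectional fitting relative to DMSO.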

Assay [20] can be described thus: ATG_GATA_CIS: Attagene CIS-FACTORIAL HepG2 Assay for human GATA Binding Protein (AID 2282944). Conditions: HepG2 GATA cis-element reporter, Attagene multiplex mRNA; actives raise or lower the signal. In a few lines: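 Transfected cis-reporter HepG2 cells were treated with chemicals for 24 hours. Total RNA was then converted to cDNA, amplified with reporter-specific primers and analysed by fluorescent capillary electrophoresis, using DMSO-treated wells as baseline.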

Sequence of CCAAT/enhancer-binding protein beta (Homo sapiens) (P17676 whole entry, looked up): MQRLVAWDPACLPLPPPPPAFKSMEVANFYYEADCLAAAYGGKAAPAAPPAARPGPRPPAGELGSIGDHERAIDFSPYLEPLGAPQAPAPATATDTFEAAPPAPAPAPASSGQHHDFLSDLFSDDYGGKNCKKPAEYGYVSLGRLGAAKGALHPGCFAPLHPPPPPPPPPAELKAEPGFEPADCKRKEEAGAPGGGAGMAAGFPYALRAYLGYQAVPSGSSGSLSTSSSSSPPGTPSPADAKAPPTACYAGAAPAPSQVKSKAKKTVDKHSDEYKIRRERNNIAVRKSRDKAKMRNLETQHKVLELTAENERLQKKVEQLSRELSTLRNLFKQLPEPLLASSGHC
Sequence of Hepatocyte nuclear factor 3-beta (Homo sapiens) (Q9Y261 whole entry, looked up): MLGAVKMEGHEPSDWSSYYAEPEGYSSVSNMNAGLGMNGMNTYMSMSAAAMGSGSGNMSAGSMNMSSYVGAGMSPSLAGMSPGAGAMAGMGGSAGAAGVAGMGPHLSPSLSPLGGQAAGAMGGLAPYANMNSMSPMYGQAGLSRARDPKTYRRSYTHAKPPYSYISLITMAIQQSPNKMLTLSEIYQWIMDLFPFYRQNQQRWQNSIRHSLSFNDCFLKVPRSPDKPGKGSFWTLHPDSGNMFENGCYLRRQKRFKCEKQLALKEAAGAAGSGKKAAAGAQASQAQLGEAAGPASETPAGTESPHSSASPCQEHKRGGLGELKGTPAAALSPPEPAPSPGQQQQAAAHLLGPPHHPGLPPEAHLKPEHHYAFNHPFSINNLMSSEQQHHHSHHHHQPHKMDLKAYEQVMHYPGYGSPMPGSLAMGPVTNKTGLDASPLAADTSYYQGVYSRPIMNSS

Usually AC50 stands for the concentration at which the activity in the assay is half-maximal. `O=C(c1ccccc1)C1CCCCC1`: the call in [1], in assay [2], in assay [3], in assay [4], in assay [5] and in assay [6] was inactive. Besides, the compound was classed as inactive in assay [7], in assay [8], in assay [9], in [10], in assay [11] and in assay [12]. The outcome in assay [13], in [14], in [16], in assay [17] and in [18] was inactive. Besides, the figures for the AC50 in assay [6] and in assay [15] were 17.2 µM (active) and 17.4 µM (active) [middle of 4 runs], respectively.
Take `N#CSCSc1nc2ccccc2s1`: the outcome in [1], in assay [2], in assay [3], in assay [4], in assay [5] and in [6] was inactive. Besides, the result in [7], in [8], in assay [9], in assay [10], in [11] and in [12] was inactive. Besides, the call in assay [13], in assay [14], in assay [15], in assay [16], in assay [17] and in assay [18] was inactive. Further, the AC50 was 18.2 µM (active) in assay [2]; 2.95 µM (active) in [4]; 3.05 µM (active) in [5]; 9.15 µM (active) in assay [7]; 3.03 µM (active) in assay [8]; 6.89 µM (active) in assay [11].
In the case of `CCN(CC)C(=O)c1cccc(C)c1`, the compound was called inactive in [1], in assay [2], in assay [3], in assay [4], in assay [5] and in assay [6]. Moreover, the result in [19], in [7], in [8], in assay [9], in assay [10] and in assay [11] was inactive. Besides, the result in [12], in assay [14], in assay [15], in assay [16], in [17] and in assay [18] was inactive.
As for `CCOC(=O)c1ccc(O)cc1`, the compound was classed as inactive in assay [1], in assay [2], in [3], in [4], in assay [5] and in assay [6]. Also, the compound was classed as inactive in assay [19], in [7], in assay [8], in assay [9], in assay [10] and in [11]. The compound was classed as inactive in [12], in [13], in [14], in assay [16], in [17] and in assay [18]. For the same compound, the AC50 in [3] was 100 µM (active); in [8], 166 µM (active); in [11], 167 µM (active).
With `CC(=O)[C@H]1CC[C@H]2[C@@H]3CCC4=CC(=O)CC[C@]4(C)[C@H]3CC[C@]12C`, the compound was called inactive in assay [1], in [2], in [3], in assay [4], in assay [5] and in assay [6]. The call in [7], in assay [9], in assay [10], in [12], in [14] and in assay [16] was inactive. Besides, the call in assay [17] and in [18] was inactive. Further, the AC50 in assay [3] was 115 µM (active); in assay [4], 160 µM (active); in [5], 8.67 µM (active); in assay [6], 100 µM (active); in [8], 33.4 µM (active) and 24.3 µM (active) and 33.7 µM (active); in assay [10], 68.4 µM (active). The AC50 in assay [15] is 1.27 µM (active) [middle of 4 runs]; in assay [18], 154 µM (active).
As for `COCCO`, the compound was called inactive in assay [1], in assay [2], in assay [3], in assay [4], in assay [5] and in assay [6]. The call in [19], in assay [7], in [8], in assay [9], in assay [10] and in [11] was inactive. The outcome in assay [12], in assay [14], in [15], in assay [16], in assay [17] and in [18] was inactive. Further, the compound was classed as inactive in [20].
